PfHsp40 rescue = compounds rescuing yeast from Plasmodium falciparum HSP40 toxicity; S. cerevisiae expressing PfHsp40, growth rescue, ATP luminescence; 340,000 compounds, 0.68% hits; growth rescue, % at 12.5 µM; AID 504582; in the data active means growth rescue above about 28%, passing the limit was not always enough;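 further: yeast W303a lacking pdr1 and pdr3 grown in galactose medium; growth measured after three days at 30 °C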
PrPC TRFRET = reduces human prion protein on the cell surface; inhibition, % at 13.8 µM; P04156; cell surface PrPC, TR-FRET read-out; 370,000 compounds, 0.43% hits; in the data active means inhibition above about 24%; further: 0% = median of the test wells and 100% = reference compound wells
GDH-TPI counter = GDH-TPI coupled enzyme inhibition counter-screen | GDH-TPI coupled enzyme counterscreen, NADH absorbance | inhibition, % at 4.8 µM | 360,000 compounds, 1.2% hits; in the data active means inhibition above about 30%;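 further: 0% = DMSO wells and 100% = wells lacking the enzyme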
PrP 5UTR inh = suppresses PrP 5' UTR mRNA reporter expression; cell-based PrP 5' UTR mRNA reporter, plate reader; inhibition, % (test concentration not listed); 340,000 compounds, 0.35% hits; AID 488862; in the data active means inhibition above about 52%; further: 0 = median of the neutral control wells
BJeLR lethal = BJeLR cell viability loss. BJeLR (HRASV12) viability, CellTiter-Glo ATP luminescence, 48 h. 300,000 compounds, 0.17% hits. inhibition, % (test concentration not listed); in the data active means inhibition above about 50%
FBA Mtb inh = Mtb fructose-bisphosphate aldolase inhibition | purified M. tuberculosis FBA, fluorescence read-out | 360,000 compounds, 2.3% hits | P9WQA3 | inhibition, % at 1 µM; in the data active means inhibition above about 27%;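 further: 0% = vehicle and 100% = reference inhibitor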
Target sequence (P9WQA3 whole entry, looked up): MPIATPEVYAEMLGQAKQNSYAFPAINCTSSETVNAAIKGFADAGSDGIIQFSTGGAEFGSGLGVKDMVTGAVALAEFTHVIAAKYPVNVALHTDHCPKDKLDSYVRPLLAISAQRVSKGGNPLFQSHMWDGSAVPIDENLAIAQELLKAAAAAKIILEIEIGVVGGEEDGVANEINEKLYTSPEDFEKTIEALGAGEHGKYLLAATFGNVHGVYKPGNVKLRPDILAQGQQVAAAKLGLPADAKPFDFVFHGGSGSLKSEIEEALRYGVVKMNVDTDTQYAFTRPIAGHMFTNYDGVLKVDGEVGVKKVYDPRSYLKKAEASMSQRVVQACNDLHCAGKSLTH
* hit, by the source's call; ? = inconclusive; · = no result given; + = active, no number. Only some compounds are listed: those with a hit (about 4.5% of all), similar ones and a draw of the others.

SMILES | PfHsp40 rescue | PrPC TRFRET | GDH-TPI counter | PrP 5UTR inh | BJeLR lethal | FBA Mtb inh
COc1ccc(/C=C/C(=O)Nc2cccc(S(=O)(=O)NC3=NCCCCC3)c2)cc1OC | 2 | -6 | 35* | -15 | · | 6
O=C(CN1C(=O)S/C(=C\C=C\c2ccccc2)C1=O)Nc1ccccc1C(=O)O | 3 | 6 | 35* | -6 | 7 | -2
COc1ccc(/C=C/C(=O)Nc2ccc(C(N)=O)cc2)cc1OC | · | -2 | 53* | · | 4 | 6
Cc1ccc2c(c1)c(C)cc[n+]2Cc1ccccc1 | 0 | -3 | 7 | -14 | -7 | 12
CC1CCCCC1NC(=O)/C(C#N)=C/c1ccccc1F (centres undefined) | 111* | 0 | 7 | -11 | -7 | 0
Cc1nc2ccccc2c(=O)n1/N=C/c1ccc(N(C)C)cc1 | 0 | 4 | 41* | -31 | 0 | 0
Oc1ccc(CNc2cccnc2)c2cccnc12 | · | 3 | · | · | · | ·
O=[N+]([O-])c1cccc(OCCCN2CCC(C(O)(c3ccccc3)c3ccccc3)CC2)c1 | · | -16 | · | · | · | ·
CC1(C)CC(N2CCOCC2)=CC(=[N+]2CCOCC2)C1 | 0 | 2 | 29 | -14 | -1 | -6
Cc1c(OC(C)C(=O)NCCCN2CCCC2=O)ccc2c3c(c(=O)oc12)CCCC3 (centres undefined) | 0 | -2 | 3 | 3 | 3 | 43*
COc1ccc(O)c(/C=N/NC(=S)Nc2cccc(S(=O)(=O)N(C)C)c2)c1 | 3 | -6 | 6 | 16 | 6 | 4
Cc1cc(S(=O)(=O)N2CCN(c3ccccn3)CC2)ccc1F | 0 | -4 | -6 | -23 | 7 | 17
NNC(=O)c1ccc([N+](=O)[O-])c(CS(=O)(=O)c2ccc(Cl)cc2)c1 | 1 | -18 | 1 | -33 | 0 | 13
CN(Cc1ccccc1)C(=O)c1ccc2nc([C@@H]3O[C@H](CO)[C@H](O)[C@H](O)[C@H]3O)[nH]c2c1 | · | 8 | 13 | · | · | -1
Cc1cc(=O)oc2c(C)c(OCC(=O)N3CC[C@@]4(O)CCCC[C@H]4C3)ccc12 | 0 | 0 | 11 | -7 | 3 | 15
CSC(=S)NN=C(C)c1cccc(C)n1 | 64* | -2 | 6 | 11 | · | 1
Oc1ccc(N=Nc2ccc3ccccc3c2)cc1 | 72* | -2 | 19 | -80 | 7 | -7
Cn1ccc(/C=N/N=C2/NC(=O)CS2)n1 | 0 | 1 | 46* | -11 | -2 | -1
O=C(Nc1ccc(Cc2ccncc2)cc1)c1cccc([N+](=O)[O-])c1 | 0 | -5 | 1 | -25 | 10 | -1
N/C(=N/OC(=O)c1ccccc1Cl)c1ncc([N+](=O)[O-])s1 | 7 | -7 | 17 | -75 | 8 | 0
O=c1c2ccccc2c(-c2ccc(O)cc2)nn1-c1cccc(C(F)(F)F)c1 | 240* | 8 | -7 | -1 | 0 | -6
COc1cc(-c2nc(-c3ccc4c(c3)-c3ccccc3S4(=O)=O)c(-c3ccccc3)[nH]2)cc(OC)c1OC | 0 | 8 | 11 | -6 | -4 | 10
O=S1(=O)c2ccc(N3CC[C@H](O)C3)cc2O[C@H]2CCN1C2 | · | -2 | · | · | · | ·
COC(=O)C[C@@H]1CC[C@H]2[C@H](COc3ccc(NC(=O)c4ccc(OC)cc4)cc3C(=O)N2C)O1 | · | -2 | · | · | · | ·
Cc1c(OC(=O)CNC(=O)OC(C)(C)C)ccc2c3c(c(=O)oc12)CCC3 | 3 | -1 | 5 | 3 | · | 122*
SMILES | PfHsp40 rescue | PrPC TRFRET | GDH-TPI counter | PrP 5UTR inh | BJeLR lethal | FBA Mtb inh
CN(C)Cc1c(O)ccc2c(=O)c(-c3ccccc3Cl)c(C(F)(F)F)oc12 | 0 | 1 | 36* | -3 | 4 | 2
Cc1ccc(C2CC(c3cccs3)=NN2C(=O)CCl)cc1 (centres undefined) | 1 | 5 | 12 | · | 63* | 2
COc1cc(/C=N/NC(=O)c2c(-c3c(Cl)cccc3Cl)noc2C)ccc1OCC(N)=O | -2 | 12 | 9 | -18 | 2 | -2
Cc1ccc2nc(-c3ccc(Cl)cc3)c(Cc3cccc(Cl)c3)n2c1 | · | -6 | · | · | · | ·
Cc1ccc(S(=O)(=O)c2c(N)n(CC3CCOC3)c3nc4ccccc4nc23)cc1 (centres undefined) | -1 | 1 | 22 | -12 | -2 | +
O=C1C(=O)N(CCO)C(c2ccc(Br)cc2)/C1=C(\O)c1ccccc1 (centres undefined) | 0 | 1 | 33* | 5 | -2 | 2
Cc1ccc(S(=O)(=O)NC(=O)c2cccn2C)cc1 | -1 | -6 | 4 | -9 | -2 | 2
Cc1cccc(-c2cccc3c4c([nH]c23)[C@@H]2C[C@H](N(C)C(=O)c3ccccc3C)[C@H]([C@H](C)O)C(=O)N2CC4)c1 | · | 12 | · | · | · | ·
COc1ccc(Nc2ccnc3ccccc23)cc1 | -1 | -12 | 32* | 0 | 1 | 0
CC(=O)Nc1ccc(C=NNC(=O)c2ccc(NS(=O)(=O)c3cccs3)cc2)cc1 | -2 | 4 | 59* | -3 | · | 2
COc1cc(C(=O)NC(=S)NNC(=O)c2ccc3c(c2)OCO3)cc(OC)c1OC | ? | -2 | 32* | -21 | 5 | 0
O=C1OCC2=C1C(c1ccc3c(c1)OCO3)c1cc3c(cc1O2)OCO3 (centres undefined) | -2 | 5 | -5 | 4 | · | -2
COc1ccc(C2CC(=O)C=C3c4ccc(OC)cc4CCC32)cc1 (centres undefined) | · | -5 | 26 | · | · | 4
CCCOc1ncnc2c1[nH]c1ccc(C)cc12 | · | · | · | · | -3 | ·
Cc1cnc(C(=O)OCC(=O)Nc2ccccc2[N+](=O)[O-])cn1 | -2 | -12 | -1 | -24 | · | -1
O=C(Nc1cccc(O)c1)c1cc(-c2cccs2)on1 | 4 | 0 | -6 | -23 | 6 | 165*
CCOc1ccc(NC(=S)NC(=O)c2cccnc2)c([N+](=O)[O-])c1 | 0 | -16 | 8 | -9 | -5 | -2
Cc1nc(Nc2ccc(C(=O)O)cc2)sc1-c1ccccc1 | 3 | -8 | 37* | -48 | 0 | -2
CCCCn1nc2cc(C(=O)NCc3ccc(OC(F)(F)F)cc3)ccc2c1OC | -1 | 2 | 5 | -2 | -4 | 29*
O=C(CSc1nc(-c2ccco2)cc(C(F)(F)F)n1)Nc1cccnc1 | -1 | 4 | 32* | -8 | 3 | -1
CCOc1ccccc1NC(=O)N1CCCN(c2ncccc2C#N)CC1 | 1 | 2 | -6 | -20 | 6 | 2
CCN(Cc1cc(=O)oc2cc(C)ccc12)c1ccccc1 | 1 | 5 | 13 | -19 | 10 | 3
COc1ccc(/C=C2\SC(N3CCc4ccccc4C3)=NC2=O)cc1 | 1 | -3 | 41* | -21 | 1 | 1
CN(C)c1ccc(C=NN2C(=O)CSC2=S)c(Cl)c1 | · | 7 | 36* | · | · | -7
Fc1ccccc1/C=N/Nc1ncnc2nc[nH]c12 | 1 | -5 | 28 | -19 | -1 | -2
COc1cc(OC)c2c(C)c(Cl)c(=O)oc2c1 | 2 | -35 | 16 | 0 | 1 | 124*
CS(=O)(=O)c1ccccc1C(=O)Nc1ccc(-c2nc3ccccc3[nH]2)cc1 | -1 | 7 | 28 | -41 | 3 | 1
Cn1cc(/C=N\NC(=O)C2COc3ccccc3O2)c2ccccc21 (centres undefined) | · | 5 | · | · | 14 | ·

Screening results deposited in PubChem by several laboratories.
